Active and inactive are the calls of the source.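 How the source made its calls, unless noted: active means inhibition at or above 50% at 10 µM; inactive means inhibition below 50%.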
What was measured:
[1] = inhibitors of TNFa-induced NFkB p65 translocation, primary screen, imaging, HUVEC, MLSMR starter and 10KST1 sets (AID 438;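 active means inhibition above 20% together with a positive visual image hit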;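 further: compound added about 3h40 before a 20 min TNFalpha stimulation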;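 on inhibition: signal is the nuclear over cytoplasmic p65 intensity ratio per well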); conditions: HUVEC TNFa-induced p65 nuclear translocation; cell count: measured here: nuclei count (cytotoxicity indicator), at 2.08 µM; inhibition: at 2 µM, stronger effect = higher value, 0% TNFa-plus-vehicle, 100% no-TNFa wells
[2] = reduction of polyQ htt aggregates in cells – imaging, exon1htt(103Q)mCFP cells, high-content imaging, primary screen (AID 483;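 active means visual image review flags a hit and inhibition of aggregation exceeds 20%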;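 further: compound exposure lasted 3 days before fixation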;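 on nuclei count: percent of the per-plate median nuclei count of sample wells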); conditions: exon1htt(103Q)mCFP cell line, aggregate imaging, at 2 µM; inhibition of aggregation: stronger effect = higher value; nuclei count: measured here: cell count, toxicity
[3] = endothelial E-selectin expression blockers – imaging, HUVEC, immunofluorescence, MLSMR starter and 10KST1 sets, primary screen (AID 487;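 active means visually confirmed hit in the image check and inhibition above 20%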;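 on inhibition: signal is fraction of cell area covered by stained E-selectin grains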;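 on nuclei count: 100% = median nuclei count of all wells on the same plate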); conditions: HUVEC TNFalpha-induced E-selectin immunofluorescence imaging, at 2 µM; inhibition: stronger effect = higher value; nuclei count: measured here: cell number, toxicity
[4] = target: Voltage-gated potassium channel subunit beta-2 (Rattus norvegicus) (UniProt P62483); assay: inhibitors of rat Kvbeta2 reductase activity – biochemical, NADPH fluorescence, primary screen (AID 622;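 active means fluorescence slope higher than the sample average by over 3 SD, cut at about -0.22 in these data, passing the limit was not always enough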;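 further: slope of raw intensity against log time taken from 70 to 1610 s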); conditions: recombinant KvBeta, 4-cyanobenzaldehyde reduction, at 10 µM, stronger effect = higher value
Sequence of Voltage-gated potassium channel subunit beta-2 (Rattus norvegicus) (P62483 whole entry, looked up): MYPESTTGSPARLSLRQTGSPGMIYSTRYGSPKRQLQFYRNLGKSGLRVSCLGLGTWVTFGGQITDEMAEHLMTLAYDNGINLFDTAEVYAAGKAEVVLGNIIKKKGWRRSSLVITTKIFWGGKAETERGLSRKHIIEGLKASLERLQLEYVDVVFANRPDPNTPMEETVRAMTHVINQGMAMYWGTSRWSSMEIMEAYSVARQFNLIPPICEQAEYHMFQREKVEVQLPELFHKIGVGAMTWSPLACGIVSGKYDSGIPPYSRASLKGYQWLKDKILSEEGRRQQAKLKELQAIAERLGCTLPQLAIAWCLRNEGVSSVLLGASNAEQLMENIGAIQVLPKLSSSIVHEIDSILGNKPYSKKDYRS

[5] = target: Voltage-gated potassium channel subunit beta-2 (Rattus norvegicus) (UniProt P62483); assay: enhancers of rat Kvbeta2 NADPH turnover – biochemical, NADPH fluorescence, primary screen (AID 623;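 active means NADPH fluorescence slope more negative than the mean of all samples by about 3 SD, 99.7% confidence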;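 further: fluorescence intensity change per second fitted from 20 to 320 s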); conditions: Recombinant KvBeta, NADPH fluorescence decrease slope, 10 min; at 10 µM; stronger effect = lower value
[6] = target: Alpha-2C adrenergic receptor (Homo sapiens) (UniProt P18825); assay: compounds altering alpha2C-coupled GIRK flux – cell-based, HEK293 alpha2C/GIRK1/2, thallium flux, primary screen (AID 624;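 active means fluorescence slope after compound addition differing from the mean of all screened samples at 99.7% confidence, in either direction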;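 further: slope of fluorescence ratio to pre-addition baseline per second over 15 to 24 s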); conditions: thallium flux BTC fluorescence, at 10 µM, actives lie on both sides
Sequence of Alpha-2C adrenergic receptor (Homo sapiens) (P18825 whole entry, looked up): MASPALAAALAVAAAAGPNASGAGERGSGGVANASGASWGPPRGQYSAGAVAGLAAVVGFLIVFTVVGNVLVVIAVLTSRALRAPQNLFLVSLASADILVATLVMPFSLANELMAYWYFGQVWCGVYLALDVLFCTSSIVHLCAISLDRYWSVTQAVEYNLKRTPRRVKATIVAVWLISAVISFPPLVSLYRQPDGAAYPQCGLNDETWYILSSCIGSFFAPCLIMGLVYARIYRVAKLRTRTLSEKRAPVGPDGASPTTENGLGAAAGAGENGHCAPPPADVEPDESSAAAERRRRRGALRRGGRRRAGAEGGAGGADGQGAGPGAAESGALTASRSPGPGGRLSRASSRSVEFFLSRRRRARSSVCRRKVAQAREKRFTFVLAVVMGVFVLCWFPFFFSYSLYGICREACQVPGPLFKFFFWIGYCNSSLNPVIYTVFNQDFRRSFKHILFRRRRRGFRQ

[7] = blockers of RIG-like receptor reporter activation – cell-based, Sendai virus stimulus, luciferase, 10K MLSCN set, TLR/RLR signaling modifier project, primary screen (AID 602276); conditions: HEK293 RL24 IRF3 luciferase reporter, at 10 µM, stronger effect = higher value;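 further: firefly luciferase from ISG56 promoter only with Renilla not read in this screen; 0% = Sendai virus plus DMSO and 100% = medium plus DMSO without virus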
[8] = TLR3 IRF3 reporter activation blockers – cell-based, poly I:C stimulus, luciferase, 10K MLSCN set, primary screen (AID 602277;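 active means inhibition of the reporter signal at or above 50%; inactive means inhibition below 50%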); conditions: HEK293-TLR3 RL24 IRF3 luciferase reporter, at 10 µM, stronger effect = higher value

SMILES | cell count [1] | inhibition [1] | inhibition of aggregation [2] | nuclei count [2] [%] | inhibition [3] | nuclei count [3] [%] | fluorescence slope [4] | NADPH fluorescence slope [5] | slope [6] | inhibition [7] | inhibition [8]
Cc1ccc2[nH]c(=O)c(-c3noc(-c4ccncc4)n3)cc2c1 | 474 | -9.1% (inactive) | -82.1% (inactive) | 65 | -51% (inactive) | 93.8 | -0.31 (inactive) | -6e-05 (inactive) | 0.0054 (inactive) | 8.49% (inactive) | 12.4% (inactive)
FC(F)(F)c1cc(-c2ccco2)nc(NCc2ccco2)n1 | 589 | 14.6% (inactive) | 28.3% (inactive) | 95.5 | -24.3% (inactive) | 94.8 | -0.194 (inactive) | -3e-05 (inactive) | 0.00472 (inactive) | 14.2% (inactive) | 13.8% (inactive)
CCN(CC)S(=O)(=O)c1ccc(NC2c3ccccc3C(=O)N2CCN2CCOCC2)cc1 (centres undefined) | 534 | -12.6% (inactive) | 24.2% (inactive) | 95.3 | -147% (inactive) | 128 | -0.611 (inactive) | 1.3e-05 (inactive) | 0.00571 (inactive) | 4.22% (inactive) | 10.7% (inactive)
CCC(C)C(=O)Nc1nc2c(s1)C(=O)CC(C)(C)C2 (centres undefined) | 612 | 6.9% (inactive) | -4.2% (inactive) | 102 | -8.8% (inactive) | 115 | -0.553 (inactive) | -2.6e-05 (inactive) | 0.00723 (inactive) | -7.18% (inactive) | -6.11% (inactive)
Cc1cc(Nc2ccc(N3CCC(C)CC3)cc2)n2ncnc2n1 | 426 | -2.4% (inactive) | 6% (inactive) | 103 | -18.3% (inactive) | 115 | -0.602 (inactive) | 7e-05 (inactive) | 0.00396 (inactive) | -6.44% (inactive) | -3.16% (inactive)
O=S(=O)(NC1CCCCC1NS(=O)(=O)c1ccc(F)cc1)c1ccc(F)cc1 (centres undefined) | 334 | 5.3% (inactive) | -1.8% (inactive) | 101 | 5.1% (inactive) | 112 | -0.503 (inactive) | -3.7e-06 (inactive) | 0.00507 (inactive) | 21.4% (inactive) | 26.6% (inactive)
COc1ccccc1NC(=O)NCCCN1CCN(c2cccc(Cl)c2)CC1 | 628 | -11.6% (inactive) | 13.1% (inactive) | 112 | -47.7% (inactive) | 118 | -0.556 (inactive) | 1e-05 (inactive) | 0.00548 (inactive) | -24.8% (inactive) | -19.5% (inactive)
CN(C)c1nc(Oc2ccc(=O)n(C)n2)nc(N2CCOCC2)n1 | 306 | 0.5% (inactive) | 17.6% (inactive) | 93.3 | 31.4% (inactive) | 96.5 | -0.632 (inactive) | 1.5e-05 (inactive) | 0.00286 (inactive) | 16.8% (inactive) | 10.1% (inactive)
CC(=O)Nc1ccc(N=Cc2ccc[nH]2)cc1 | 362 | 3.4% (inactive) | -8.9% (inactive) | 108 | 9.1% (inactive) | 99.4 | -0.264 (inactive) | -1.6e-05 (inactive) | 0.00576 (inactive) | 9.12% (inactive) | -21% (inactive)
Cc1c(-n2c(CN3C(=O)c4ccccc4C3=O)nc3ccccc3c2=O)c(=O)n(-c2ccccc2)n1C | 407 | -8.4% (inactive) | -10.1% (inactive) | 115 | 77.1% (inactive) | 95.8 | -0.619 (inactive) | 1.1e-05 (inactive) | 0.00583 (inactive) | 5.03% (inactive) | 24.9% (inactive)
Cc1c(C(=O)N2CCOCC2)oc2ccc(S(=O)(=O)N3CCCC3)cc12 | 729 | -14.1% (inactive) | 4.5% (inactive) | 106 | -31.7% (inactive) | 105 | -0.518 (inactive) | -7.1e-05 (inactive) | 0.00624 (inactive) | -1.69% (inactive) | 2.47% (inactive)
CC(=O)NC(Cc1ccccc1)C(=O)NC1CCN(C(=O)c2cnccn2)CC1 (centres undefined) | 991 | -1% (inactive) | -7% (inactive) | 136 | -54.3% (inactive) | 120 | -0.48 (inactive) | -2.5e-05 (inactive) | 0.00556 (inactive) | 12.1% (inactive) | 28.6% (inactive)
CSc1nc(C)cc(OCC(=O)N2CCOCC2)n1 | 262 | -7.5% (inactive) | 25.5% (inactive) | 104 | -37.5% (inactive) | 95 | -0.451 (inactive) | -3.8e-05 (inactive) | 0.00307 (inactive) | 7.52% (inactive) | 23.9% (inactive)
CCOCC(=O)Nc1c(C(=O)Nc2ccc(OC)cc2OC)oc2ccccc12 | 543 | -4.1% (inactive) | 19.2% (inactive) | 93.9 | 52.4% (inactive) | 57.7 | -0.19 (inactive) | -9.5e-06 (inactive) | 0.00574 (inactive) | -20.7% (inactive) | -15.2% (inactive)
